Data published in PubChem BioAssay (EPA / NIEHS).
“And” between values parts separate entries of the source, which are not always exact repeats. Identical values can stand only once. Results filed as inconclusive are left out. More than one record can exist for a structure, and the calls need not agree. The source made the active and inactive calls. How the source made its calls: active means hit-call score of the fitted dose curve at least 0.9, where 1 is the maximum; inconclusive means response in the unintended direction; inactive means score below 0.9.

biological target: Estrogen receptor (Homo sapiens) (UniProt P03372); experiment: OT_ER_ERaERa_1440: Odyssey Thera (OT) 24-hour HEK293T Protein-Complementation Assay for Estrogen Receptor-alpha/-alpha Homodimer (AID 2283349);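 further: hits raise fluorescence above DMSO for agonists and antagonists alike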
Outline: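 Readout is the rise in mean fluorescence from reporter fragment complementation when ERα LBD (aa 310-547) units dimerize in HEK293T cells. Measured 24 h after dosing and analysed as increase over DMSO control.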

Chain of Estrogen receptor (Homo sapiens) (P03372 whole entry, looked up, the tested form may be a part): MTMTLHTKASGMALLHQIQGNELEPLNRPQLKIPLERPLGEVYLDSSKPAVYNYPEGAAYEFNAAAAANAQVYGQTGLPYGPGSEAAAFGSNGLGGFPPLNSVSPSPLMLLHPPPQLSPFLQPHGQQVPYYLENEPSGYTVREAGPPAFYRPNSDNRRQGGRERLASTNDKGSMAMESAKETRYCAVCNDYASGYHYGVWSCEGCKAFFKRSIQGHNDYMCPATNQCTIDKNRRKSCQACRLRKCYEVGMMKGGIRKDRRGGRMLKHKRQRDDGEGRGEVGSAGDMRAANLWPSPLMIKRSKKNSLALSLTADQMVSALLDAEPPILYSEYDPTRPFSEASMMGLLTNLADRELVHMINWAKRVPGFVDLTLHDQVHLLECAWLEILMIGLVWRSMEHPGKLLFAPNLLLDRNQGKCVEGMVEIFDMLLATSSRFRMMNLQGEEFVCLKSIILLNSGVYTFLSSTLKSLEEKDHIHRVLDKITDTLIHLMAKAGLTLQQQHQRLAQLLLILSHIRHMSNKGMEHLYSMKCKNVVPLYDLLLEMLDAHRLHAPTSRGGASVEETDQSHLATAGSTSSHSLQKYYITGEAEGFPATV

Compound	outcome	AC50
CCCCC(CC)CN1C(=O)C2C3C=CC(C3)C2C1=O (stereo unspecified)	inactive	–
O=C(c1ccccc1)C1CCCCC1	inactive	–
CCOC(=O)C(C)Oc1ccc(Oc2cnc3cc(Cl)ccc3n2)cc1 (stereo unspecified)	inactive	–
CCCCCOC(=O)COc1cc(N2C(=O)C3=C(CCCC3)C2=O)c(F)cc1Cl	inactive	–
N[C@@H](Cc1cc(I)c(Oc2ccc(O)c(I)c2)c(I)c1)C(=O)O	inactive	–
CCCN(CCC)C(=O)SCC	inactive	–
CC1(C)C(C=C(Cl)Cl)C1C(=O)OCc1cccc(Oc2ccccc2)c1 (stereo unspecified)	inactive	–
CCOC(=O)COc1cc(-n2ncc(C(F)(F)F)c(C)c2=O)c(F)cc1Cl	inactive	–
Cc1nn(C)c(Oc2ccccc2)c1C=NOCc1ccc(C(=O)OC(C)(C)C)cc1	inactive	–
N#CSCSc1nc2ccccc2s1	inactive	–
CC(=O)S[C@@H]1CC2=CC(=O)CC[C@]2(C)[C@H]2CC[C@@]3(C)[C@@H](CC[C@@]34CCC(=O)O4)[C@H]12	inactive	–
O=C(c1ccc(O)cc1O)c1ccc(O)cc1O	–	7.6 µM (active) and 7.51 µM (active) and 9.91 µM (active)
CC(C)(c1ccc(O)cc1)c1ccc(O)cc1	inactive	–
CSC(=O)c1cccc2nnsc12	inactive	–

biological target: Bile acid receptor (Homo sapiens) (UniProt Q96RI1); experiment: NVS_NR_hFXR_Antagonist: NovaScreen (NVS) Nuclear Receptor Binding Assay for human Farnesoid X Receptor Antagonism (FXR) (AID 2283350)
Outline: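 Cell-free TR-FRET ligand-binding read-out on human FXR (NR1H4) in antagonist mode, measured 1 h after dosing. Primary screen in duplicate at 25 uM, actives retested in concentration series; signal loss scored versus DMSO.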

Chain of Bile acid receptor (Homo sapiens) (Q96RI1 whole entry, looked up): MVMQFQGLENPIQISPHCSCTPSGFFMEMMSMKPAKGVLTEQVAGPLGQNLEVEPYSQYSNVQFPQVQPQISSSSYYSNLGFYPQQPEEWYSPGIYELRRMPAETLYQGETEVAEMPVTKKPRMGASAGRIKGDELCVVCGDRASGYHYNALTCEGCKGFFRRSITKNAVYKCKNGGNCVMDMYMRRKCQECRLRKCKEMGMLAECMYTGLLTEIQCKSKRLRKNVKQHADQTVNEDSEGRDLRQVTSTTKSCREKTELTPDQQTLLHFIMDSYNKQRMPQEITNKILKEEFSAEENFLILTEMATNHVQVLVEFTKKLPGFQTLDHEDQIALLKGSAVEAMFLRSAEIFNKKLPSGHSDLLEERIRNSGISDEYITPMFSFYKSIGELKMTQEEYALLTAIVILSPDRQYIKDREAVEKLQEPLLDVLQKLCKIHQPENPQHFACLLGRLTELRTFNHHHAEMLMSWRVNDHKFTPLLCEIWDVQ

Compound	outcome	AC50
COC(=O)c1ccccc1S(=O)(=O)NC(=O)Nc1nc(OC(F)F)cc(OC(F)F)n1	inactive	–
N#CSCSc1nc2ccccc2s1	–	4.96 µM (active)
Oc1ccc(C(c2ccc(O)cc2)C(Cl)(Cl)Cl)cc1	inactive	–

biological target: Estrogen receptor (Homo sapiens) + Estrogen receptor beta (Homo sapiens) (UniProt P03372+Q92731); experiment: OT_ER_ERaERb_0480: Odyssey Thera (OT) 8-hour HEK293T Protein-Complementation Assay for Estrogen Receptor-alpha/-beta Heterodimer (AID 2283352)
Outline: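 Human HEK293T cells were treated for 8 hours and receptor heterodimerisation was detected through reconstitution of a fluorescent reporter split between ER-alpha and ER-beta ligand-binding domains. Activity was analysed as gain of signal against DMSO.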

Chain of Estrogen receptor (Homo sapiens) + Estrogen receptor beta (Homo sapiens) (P03372 whole entry, looked up, the tested form may be a part): as the sequence (P03372 whole entry, looked up, the tested form may be a part) above
Chain of Estrogen receptor (Homo sapiens) + Estrogen receptor beta (Homo sapiens) (Q92731 whole entry, looked up, the tested form may be a part): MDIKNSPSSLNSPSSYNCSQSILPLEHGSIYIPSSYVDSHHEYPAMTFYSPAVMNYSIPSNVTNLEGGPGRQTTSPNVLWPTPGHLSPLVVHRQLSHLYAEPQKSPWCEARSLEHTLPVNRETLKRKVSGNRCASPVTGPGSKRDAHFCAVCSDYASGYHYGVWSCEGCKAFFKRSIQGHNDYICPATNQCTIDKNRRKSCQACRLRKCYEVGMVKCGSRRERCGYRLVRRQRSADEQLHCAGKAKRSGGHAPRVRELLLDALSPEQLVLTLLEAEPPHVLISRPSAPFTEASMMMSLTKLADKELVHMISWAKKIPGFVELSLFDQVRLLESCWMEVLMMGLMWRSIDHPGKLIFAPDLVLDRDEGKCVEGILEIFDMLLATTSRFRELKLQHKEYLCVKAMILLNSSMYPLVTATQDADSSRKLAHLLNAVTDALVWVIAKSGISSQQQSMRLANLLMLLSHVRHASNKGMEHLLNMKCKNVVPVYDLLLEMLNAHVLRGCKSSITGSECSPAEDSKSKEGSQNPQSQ

Compound	outcome	AC50
CCCCC(CC)CN1C(=O)C2C3C=CC(C3)C2C1=O (stereo unspecified)	inactive	–
CCCN(CCC)C(=O)SCC	inactive	–
CCOC(=O)COc1cc(-n2ncc(C(F)(F)F)c(C)c2=O)c(F)cc1Cl	inactive	–
Cc1nn(C)c(Oc2ccccc2)c1C=NOCc1ccc(C(=O)OC(C)(C)C)cc1	inactive	–
CC(=O)S[C@@H]1CC2=CC(=O)CC[C@]2(C)[C@H]2CC[C@@]3(C)[C@@H](CC[C@@]34CCC(=O)O4)[C@H]12	inactive	–
O=C(c1ccc(O)cc1O)c1ccc(O)cc1O	–	2.03 µM (active) and 1.72 µM (active) and 2.14 µM (active)

biological target: Androgen Receptor/SRC-1 Co-activator, AR (gene 367) (UniProt P10275); experiment: OT_AR_ARSRC1_0960: Odyssey Thera (OT) 16-hour HEK293T Protein-Complementation Assay for Androgen Receptor/SRC-1 Co-activator (AID 2283353);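 further: actives raise the signal above DMSO so potency reflects increased AR and SRC-1 complex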
Outline: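 Interaction of AR with SRC-1 was followed by YFP fragment complementation in HEK293T cells after 16 h of dosing. Gain of nuclear-over-cytoplasmic 488 nm fluorescence against DMSO controls defined activity.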

Chain of Androgen Receptor/SRC-1 Co-activator, AR (gene 367) (P10275 whole entry, looked up, the tested form may be a part): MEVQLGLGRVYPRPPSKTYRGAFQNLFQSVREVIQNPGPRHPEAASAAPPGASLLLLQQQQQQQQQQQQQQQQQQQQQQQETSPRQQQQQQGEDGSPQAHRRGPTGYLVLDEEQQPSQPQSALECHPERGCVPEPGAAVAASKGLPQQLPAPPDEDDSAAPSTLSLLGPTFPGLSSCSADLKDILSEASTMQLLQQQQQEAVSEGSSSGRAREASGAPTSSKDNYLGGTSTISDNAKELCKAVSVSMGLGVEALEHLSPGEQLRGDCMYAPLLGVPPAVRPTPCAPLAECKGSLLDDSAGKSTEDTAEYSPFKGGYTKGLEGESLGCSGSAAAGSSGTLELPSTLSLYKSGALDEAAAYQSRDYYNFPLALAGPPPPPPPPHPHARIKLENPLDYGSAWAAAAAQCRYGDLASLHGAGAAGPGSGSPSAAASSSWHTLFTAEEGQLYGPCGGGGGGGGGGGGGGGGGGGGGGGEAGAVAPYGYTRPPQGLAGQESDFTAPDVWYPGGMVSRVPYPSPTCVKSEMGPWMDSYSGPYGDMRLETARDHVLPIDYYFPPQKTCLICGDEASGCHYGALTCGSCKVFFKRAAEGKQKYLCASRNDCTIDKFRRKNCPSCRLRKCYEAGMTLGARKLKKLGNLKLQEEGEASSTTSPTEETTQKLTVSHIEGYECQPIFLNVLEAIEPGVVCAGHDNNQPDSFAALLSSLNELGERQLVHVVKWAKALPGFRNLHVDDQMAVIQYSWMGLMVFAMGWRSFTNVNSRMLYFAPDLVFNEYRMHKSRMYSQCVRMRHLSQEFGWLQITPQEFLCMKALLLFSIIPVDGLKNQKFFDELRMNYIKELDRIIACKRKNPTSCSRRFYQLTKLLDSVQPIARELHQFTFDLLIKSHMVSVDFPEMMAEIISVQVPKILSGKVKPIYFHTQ

Compound	outcome	AC50
O=C(c1ccccc1)C1CCCCC1	inactive	–
C[C@]12CC[C@@H]3c4ccc(O)cc4C[C@@H](CCCCCCCCCS(=O)CCCC(F)(F)C(F)(F)F)[C@H]3[C@@H]1CC[C@@H]2O (stereo partly specified)	inactive	–
CCCN(CCC)C(=O)SCC	inactive	–
CC1(C)C(C=C(Cl)Cl)C1C(=O)OCc1cccc(Oc2ccccc2)c1 (stereo unspecified)	inactive	–
CCOC(=O)COc1cc(-n2ncc(C(F)(F)F)c(C)c2=O)c(F)cc1Cl	inactive	–
Cc1nn(C)c(Oc2ccccc2)c1C=NOCc1ccc(C(=O)OC(C)(C)C)cc1	inactive	–
CCCCOCCOCCOCc1cc2c(cc1CCC)OCO2	inactive	–
N#CSCSc1nc2ccccc2s1	–	12.1 µM (active)
COC(=O)CSc1cc(N=c2sc(=O)n3n2CCCC3)c(F)cc1Cl	inactive	–
O=C(c1ccc(O)cc1O)c1ccc(O)cc1O	–	10.2 µM (active) and 9.93 µM (active) and 10.7 µM (active)
CC(C)(c1ccc(O)cc1)c1ccc(O)cc1	inactive	63.3 µM (active) and 51 µM (active) and 64.6 µM (active)
CSC(=O)c1cccc2nnsc12	–	32.5 µM (active)
